# In the supplement of paper PMC8728848:
# This is one part of a sample in which the strongest signals are shown more often than they occur.
# B1: PpFlo2 (Pichia pastoris) (protein)
# chain: MGSSHHHHHHSSGLVPRGSHMDDSGNGDNSDTAYGCDITTNAVDGFDATIYQYNANDLRLIRDPTFMSTGYLGRNVLNKISGVTVPGFNIWNPSSRTATVYGVKNVNYYNMVLELKGYFKADVSGDYKLTLSHIDDSSMLFFGKETAFKCCDAGSIPLNEAPTDYSLFTIKPSNQVNSEVISATQYLEAGKYYPVRIVFVNALERARFDFKLTIPSGAVLDDFQNYIYQFGDLDENSCHE
# What was measured:
# Experiment in all cases: glycan array binding signal (z-score within array); higher = stronger binding
# Conditions in all cases: glycan notation: IUPAC condensed, linker removed
# [1] = target: GlcNAc(b1-3)Gal(b1-4)GlcNAc(b1-3)Gal(b1-4)GlcNAc(b1-2)Man(a1-3)[GlcNAc(b1-3)Gal(b1-4)GlcNAc(b1-3)Gal(b1-4)GlcNAc(b1-2)Man(a1-6)]Man(b1-4)GlcNAc(b1-4)[Fuc(a1-6)]GlcNAc
# Summary of the method: (§1)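 Glycan array data came from 3228 arrays in the Consortium for Functional Glycomics database, and only arrays with an available protein sequence were kept. Glycan names were put into IUPAC-condensed notation, and columns mapping to the same glycan were averaged. The binding signal is a within-array Z-score, averaged across arrays of one protein sequence run at different concentrations or buffers and across linkers. A negative Z-score can be read as non-binding.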
# [2] = target: GlcNAc(b1-3)Gal(b1-4)GlcNAc(b1-3)Gal(b1-4)GlcNAc(b1-3)Gal(b1-4)GlcNAc(b1-2)Man(a1-3)[GlcNAc(b1-3)Gal(b1-4)GlcNAc(b1-3)Gal(b1-4)GlcNAc(b1-3)Gal(b1-4)GlcNAc(b1-2)Man(a1-6)]Man(b1-4)GlcNAc(b1-4)GlcNAc
# Summary of the method: as §1
# [3] = target: GlcNAc(b1-3)Gal(b1-4)GlcNAc(b1-3)Gal(b1-4)GlcNAc(b1-3)Gal(b1-4)GlcNAc(b1-2)Man(a1-3)[GlcNAc(b1-3)Gal(b1-4)GlcNAc(b1-3)Gal(b1-4)GlcNAc(b1-3)Gal(b1-4)GlcNAc(b1-2)Man(a1-6)]Man(b1-4)GlcNAc(b1-4)[Fuc(a1-6)]GlcNAc
# Summary of the method: as §1
# [4] = target: GlcNAc(b1-3)Gal(b1-4)GlcNAc(b1-3)Gal(b1-4)GlcNAc(b1-3)Gal(b1-4)GlcNAc(b1-3)Gal(b1-4)GlcNAc(b1-2)Man(a1-3)[GlcNAc(b1-3)Gal(b1-4)GlcNAc(b1-3)Gal(b1-4)GlcNAc(b1-3)Gal(b1-4)GlcNAc(b1-3)Gal(b1-4)GlcNAc(b1-2)Man(a1-6)]Man(b1-4)GlcNAc(b1-4)GlcNAc
# Summary of the method: as §1
# [5] = target: GlcNAc(b1-3)Gal(b1-4)GlcNAc(b1-3)Gal(b1-4)GlcNAc(b1-3)Gal(b1-4)GlcNAc(b1-3)Gal(b1-4)GlcNAc(b1-2)Man(a1-3)[GlcNAc(b1-3)Gal(b1-4)GlcNAc(b1-3)Gal(b1-4)GlcNAc(b1-3)Gal(b1-4)GlcNAc(b1-3)Gal(b1-4)GlcNAc(b1-2)Man(a1-6)]Man(b1-4)GlcNAc(b1-4)[Fuc(a1-6)]GlcNAc
# Summary of the method: as §1
# [6] = target: GlcNAc(b1-3)Gal(b1-4)GlcNAc(b1-3)Gal(b1-4)GlcNAc(b1-3)Gal(b1-4)GlcNAc(b1-3)Gal(b1-4)GlcNAc(b1-2)[GlcNAc(b1-3)Gal(b1-4)GlcNAc(b1-3)Gal(b1-4)GlcNAc(b1-3)Gal(b1-4)GlcNAc(b1-3)Gal(b1-4)GlcNAc(b1-6)]Man(a1-6)[GlcNAc(b1-3)Gal(b1-4)GlcNAc(b1-3)Gal(b1-4)GlcNAc(b1-3)Gal(b1-4)GlcNAc(b1-3)Gal(b1-4)GlcNAc(b1-2)Man(a1-3)]Man(b1-4)GlcNAc(b1-4)[Fuc(a1-6)]GlcNAc
# Summary of the method: as §1
# [7] = target: GlcNAc(b1-3)Gal(b1-4)GlcNAc(b1-3)[GlcNAc(b1-3)Gal(b1-4)GlcNAc(b1-3)]GalNAc
# Summary of the method: as §1
# [8] = target: GlcNAc(b1-3)Gal(b1-4)GlcNAc(b1-6)[Gal(b1-3)]GalNAc
# Summary of the method: as §1
# [9] = target: GlcNAc(b1-4)Gal(b1-4)GlcNAc
# Summary of the method: as §1
# [10] = target: GlcNAc(b1-6)Gal(b1-4)GlcNAc
# Summary of the method: as §1
# GlcNAc(b1-6)GalNAc = target: GlcNAc(b1-6)GalNAc
# Summary of the method: as §1
# [11] = target: Man(a1-2)Man(a1-3)[Man(a1-6)]Man(a1-6)[Man(a1-2)Man(a1-3)]Man(b1-4)GlcNAc(b1-4)GlcNAc
# Summary of the method: as §1
# [12] = target: Man(a1-3)[Man(a1-6)]Man(b1-4)GlcNAc(b1-4)GlcNAc
# Summary of the method: as §1
# [13] = target: Man(a1-3)[Man(a1-6)]Man(b1-4)GlcNAc(b1-4)[Fuc(a1-6)]GlcNAc
# Summary of the method: as §1
# [14] = target: Neu5Ac(a2-3)Gal(b1-3)[Fuc(a1-4)]GlcNAc
# Summary of the method: as §1
# [15] = target: Neu5Ac(a2-3)Gal(b1-3)[GlcNAc(b1-6)]GalNAc
# Summary of the method: as §1
# [16] = target: Neu5Ac(a2-3)Gal(b1-4)GlcNAc(b1-2)Man(a1-3)[Neu5Ac(a2-3)Gal(b1-4)GlcNAc(b1-2)Man(a1-6)]Man(b1-4)GlcNAc(b1-4)[Fuc(a1-6)]GlcNAc
# Summary of the method: as §1
# [17] = target: Neu5Ac(a2-3)Gal(b1-4)GlcNAc(b1-2)[Neu5Ac(a2-3)Gal(b1-4)GlcNAc(b1-4)]Man(a1-3)[GlcNAc(b1-4)][Neu5Ac(a2-3)Gal(b1-4)GlcNAc(b1-4)Man(a1-6)]Man(b1-4)GlcNAc(b1-4)GlcNAc
# Summary of the method: as §1
# [18] = target: Neu5Ac(a2-3)Gal(b1-4)GlcNAc(b1-3)Gal(b1-4)GlcNAc
# Summary of the method: as §1
# [19] = target: Neu5Ac(a2-3)Gal(b1-4)GlcNAc(b1-3)Gal(b1-4)GlcNAc(b1-2)Man(a1-3)[Neu5Ac(a2-3)Gal(b1-4)GlcNAc(b1-3)Gal(b1-4)GlcNAc(b1-2)Man(a1-6)]Man(b1-4)GlcNAc(b1-4)GlcNAc
# Summary of the method: as §1
# [20] = target: Neu5Ac(a2-3)GalNAc(b1-4)GlcNAc
# Summary of the method: as §1
# [21] = target: Neu5Ac(a2-6)Gal(b1-4)GlcNAc(b1-2)Man(a1-3)Man(b1-4)GlcNAc(b1-4)GlcNAc
# Summary of the method: as §1
# [22] = target: Neu5Ac(a2-6)Gal(b1-4)GlcNAc(b1-2)Man(a1-3)[Neu5Ac(a2-3)Gal(b1-4)GlcNAc(b1-2)Man(a1-6)]Man(b1-4)GlcNAc(b1-4)GlcNAc
# Summary of the method: as §1
# [23] = target: Neu5Ac(a2-6)Gal(b1-4)GlcNAc(b1-2)Man(a1-6)[GlcNAc(b1-2)Man(a1-3)]Man(b1-4)GlcNAc(b1-4)GlcNAc
# Summary of the method: as §1
# [24] = target: Neu5Ac(a2-8)Neu5Ac(a2-3)Gal(b1-4)Glc
# Summary of the method: as §1
# [25] = target: Neu5Gc(a2-3)Gal(b1-3)GlcNAc
# Summary of the method: as §1
# [26] = target: Neu5Gc(a2-3)Gal(b1-4)GlcNAc
# Summary of the method: as §1
# [27] = target: Neu5Gc(a2-8)Neu5Gc(a2-6)Gal(b1-4)GlcNAc
# Summary of the method: as §1
binder,measurement,setting,value
B1,glycan array binding signal (z-score),[1],6.15
same,glycan array binding signal (z-score),[2],4.24
same,glycan array binding signal (z-score),[3],7.22
same,glycan array binding signal (z-score),[4],7.34
same,glycan array binding signal (z-score),[5],7.63
same,glycan array binding signal (z-score),[6],4.18
same,glycan array binding signal (z-score),[7],4.33
same,glycan array binding signal (z-score),[8],2.11
same,glycan array binding signal (z-score),[9],0.414
same,glycan array binding signal (z-score),[10],0.578
same,glycan array binding signal (z-score),GlcNAc(b1-6)GalNAc,0.967
same,glycan array binding signal (z-score),[11],-0.276
same,glycan array binding signal (z-score),[12],0.074
same,glycan array binding signal (z-score),[13],-0.248
same,glycan array binding signal (z-score),[14],-0.304
same,glycan array binding signal (z-score),[15],0.351
same,glycan array binding signal (z-score),[16],-0.271
same,glycan array binding signal (z-score),[17],-0.271
same,glycan array binding signal (z-score),[18],-0.293
same,glycan array binding signal (z-score),[19],-0.239
same,glycan array binding signal (z-score),[20],-0.302
same,glycan array binding signal (z-score),[21],-0.293
same,glycan array binding signal (z-score),[22],-0.271
same,glycan array binding signal (z-score),[23],2.77
same,glycan array binding signal (z-score),[24],-0.301
same,glycan array binding signal (z-score),[25],-0.301
same,glycan array binding signal (z-score),[26],-0.299
same,glycan array binding signal (z-score),[27],-0.273
